These results are taken from PubChem BioAssay (NCI).

The structures appear in SMILES notation. “And” between values parts separate entries of the source, which are not always exact repeats. Equal values may be shown once. The panel holds about 83,000 compounds, 20% with a hit somewhere; the sample as a whole holds those more often.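 The test compound was applied at a single concentration to cells in 96-well plates for 48 hours, and percent growth was recorded.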 A structure can be active in one record and inactive in another. The source made the active and inactive calls.

For the first test, the system named is BT-549 breast. The test can be described thus: NCI-60 one-dose screen, 48 h (100 = growth as untreated, 0 = no growth, -100 = all killed). As to conditions: 10 µM. On the procedure:
Growth inhibition of the BT-549 human tumor cell line is measured as a screen for anti-cancer activity. Cells are grown in 96 well plates and exposed to the test compound for 48 hours. Compounds are tested at a single concentration, which is 10^-5 M for most compounds. The reported endpoint is percent growth (GI% or GIPRCNT), where numbers from 0 - 100% represent growth inhibition, and numbers from -100% - 0 represent cell death. For example, a value of 40 represents 60% growth inhibition. A value of 0 means no net growth occurred over the course of the experiment. A value of -40 indicates 40% of cells at the beginning of the experiment died by the end of the experiment. A value of -100 means all cells are dead at the end of the experiment.
NCI-60 Human Tumor Cell Lines Screen was performed using the standard one-dose NCI protocol, which is described in more detail at https://dtp.cancer.gov/discovery_development/nci-60/default.htm.
Compounds with GIPRCNT values below 10 were considered active. Activity score was based on GIPRCNT using the following formula: […]
Score is 0 for GIPRCNT values of 100 or above, 50 for GIPRCNT values of 0, and 100 for GIPRCNT values of -100.
As to `Cc1[nH]c(-c2nc3ccccc3[nH]2)c(C)c1C(=O)NC(C)C1CCCCC1` (stereo not given), the growth was 95.5% (inactive). Take `CC#C[C@]1(O)CC[C@H]2[C@@H]3CCC4=CC(=O)CCC4=C3[C@@H](c3ccc4c(c3)OCO4)C[C@@]21C`: the growth is 77.8% (inactive).

Still in this test, the particulars now being: 10 µM unless noted.
Regarding `O=C(Nc1ccc(Br)cc1)c1cc(Br)ccc1O`, the growth is -16.1% (active) and -40.7% (active). For `CCOC(=O)Nc1ccc2c(c1)/C(=N\NC(N)=S)c1ccccc1-2`, the growth was 41.6% (inactive) and 82.6% (inactive). With `O=C(/C=C/c1ccccn1)c1ccccc1O`, the growth was 112% (inactive). In the case of `O=C(O)CSCc1nc2ccccc2[nH]1`, the growth is 108% (inactive). On to `CC(=O)Nc1cccc2c1CCCC2`, for which the growth was 97% (inactive). As for `Cc1ccc(S(=O)(=O)Nc2ccc3cc([N+](=O)[O-])ccc3c2[N+](=O)[O-])cc1`, the growth was 92.3% (inactive) and 95.5% (inactive). For the compound `Nc1cc(-c2cccc(OC(F)(F)F)c2)nc2ccc(N3CCCC3)cc12`, the growth was 16.2% (inactive) and 26.9% (inactive) and 3.22% (active). In the case of `O=C1c2ccccc2C(=O)c2c(NCCNCCO)ccc(NCCNCCO)c21`, the growth was 6.06% (active) and 86.7% (inactive) and 62.6% (inactive). Turning to `CN(C)c1ccc(C(=C2C=CC(=[N+](C)C)C=C2)c2ccccc2Cl)cc1`, the growth was -35.9% (active) and 1.51% (active). `CN1CCN(C2CCN(C(=O)Nc3cc(Oc4ccc(NC(=O)C5(C(=O)Nc6ccc(F)cc6)CC5)c(F)c4)ccn3)CC2)CC1`: the growth is -68.7% (active) and 98.5% (inactive). Take `Nc1ccccc1Nc1ccccc1`: the growth is 70.9% (inactive) and 58.4% (inactive). With `CC1=C(/C=C/C(C)=C/C=C/C(C)=C/C=N/NC(=S)NC(=S)N/N=C/C=C(C)/C=C/C=C(C)/C=C/C2=C(C)CCCC2(C)C)C(C)(C)CCC1`, the growth was -24.7% (active) and 5.7% (active). In the case of `Cn1c(SSc2ccc(-c3cccnc3)n2C)ccc1-c1cccnc1`, the growth was 107% (inactive) and 105% (inactive). For `O=C(/C=C\c1ccnc2ccccc12)c1ccc([N+](=O)[O-])cc1`, the growth was 80.4% (inactive) and 77.9% (inactive).

On to `CN(Cc1ccccc1)Cc1ccccc1`, for which the growth was 106% (inactive). As to `Cc1cc(O)c2c(c1)C(=O)c1cc(O)cc(O)c1C2=O`, the growth is 84.5% (inactive) and 88.1% (inactive).

With `N#C/C(=C/c1c(O)ccc2ccccc12)C(N)=O`, the growth is 93.7% (inactive).

For the compound `O=[N+]([O-])c1ccc2nc3c4ccccc4c4ccccc4c3nc2c1`, the growth was 86.9% (inactive).

Turning to `O=C(Oc1cccc(OC(=O)c2ccccc2)c1)c1ccccc1`, the growth is 112% (inactive) and 90.8% (inactive). As for `O=C(Nc1ccc(Cl)cc1)c1cc2ccccc2cc1O`, the growth was 23.3% (inactive). On the same count and under the same terms, in the case of `O=[N+]([O-])c1ccc(N/N=C\c2cc(Br)ccc2O)nc1` it was 25.6% (inactive); in that of `CNC(=O)c1cccc(-c2ccc3c(N4CCOC[C@@H]4C)nc(N4CCOC[C@@H]4C)nc3n2)c1`, -7.8% (active) and -13.9% (active); in that of `CCNC(=O)Nc1ccc(-c2nc3c(c(N4CCOC[C@@H]4C)n2)CCN(C2COC2)C3)cc1`, 28.9% (inactive) and -1.93% (active). As for `O=CC(O)C(O)C(O)CO` (stereo not given), the growth is 104% (inactive). Consider `Oc1c(Cl)cc(Cl)cc1Sc1cc(Cl)cc(Cl)c1O`, for which the growth is 32.1% (inactive) and 77% (inactive). On the same count and under the same terms, for `CC1CCCc2sc3nc(NNC(=O)c4cnccn4)n(-c4ccccc4)c(=O)c3c21` (stereo not given) the value was 12.8% (inactive); for `COc1ccc(Cn2c(NCCN=C(N)N)nc(=O)n(Cc3ccc(F)cc3)c2=O)cc1`, 86.9% (inactive) and 70.2% (inactive); for `O=C(CCl)c1ccc2c(c1)Nc1ccccc1S2`, 74% (inactive) and 76.1% (inactive). Same read-out and setting: in the case of `OC1CCC(Oc2cccc3cnc(Nc4ccc5nc[nH]c5c4)nc23)CC1` (stereo not given) it was -19.5% (active) and 18.4% (inactive). As for `COc1ccc2c(=O)cc(-c3ccccc3)[nH]c2c1`, the growth was 48.6% (inactive) and 45.1% (inactive). Regarding `COc1ccc(NC(=S)Nc2ccccn2)cc1`, the growth is 105% (inactive). With `COc1cc(/C=N/Nc2nc3c([nH]2)c(=O)n(C)c(=O)n3C)ccc1O`, the growth is 103% (inactive) and 112% (inactive).

Consider `CC1(c2ccc3ccccc3c2)CCC(=O)O1` (stereo not given), for which the growth was 104% (inactive).

In the case of `CCN(CC)CCOc1ccc2c(c1)C(=O)c1cc(OCCN(CC)CC)ccc1-2`, the growth is 96% (inactive) and 76.3% (inactive). `O=C(CCc1ccc(O)cc1)N/N=C/c1cc(Br)ccc1O`: the growth is 52.4% (inactive).

On to `Cn1c(=O)n(-c2ccc(C(C)(C)C#N)cc2)c2c3cc(-c4cnc5ccccc5c4)ccc3ncc21`, for which the growth is -8.12% (active) and -14.5% (active).

Staying with this test, now noted: 100 µM.
Take `Cc1[nH]c(-c2nc3ccccc3[nH]2)c(C)c1C(=O)NC(C)C1CCCCC1` (stereo not given): the growth was -81.6% (active). Regarding `CC#C[C@]1(O)CC[C@H]2[C@@H]3CCC4=CC(=O)CCC4=C3[C@@H](c3ccc4c(c3)OCO4)C[C@@]21C`, the growth was -33.1% (active).
